# Source: PubChem (National Center for Advancing Translational Sciences (NCATS))
# An excerpt weighted towards active compounds, which were near 12% of everything screened.
# HCV inh: HCV inhibition | Potency, µM (doses to about 41.8 µM), for inactives: top-dose activity change, negative = inhibition, usual class: inhibitors | Huh7.5.1 HCVcc-Cre infection, luciferase reporter, 44 h | 340,000 tested, 3.4% active; further: on the % scale 0 is the no-effect control and ±100 the full control effect
#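 Seed cells (1,000/well) for 4 h; treat with compound and infect with HCVcc-Cre, moi about 0.5. Incubate 44 h, then detect luciferase activity.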
# SARS PLpro yeast: SARS-CoV PLP inhibition in yeast; 330,000 tested, 0.19% active; Potency, µM (doses to about 32.9 µM), for inactives: top-dose activity, positive = growth rescue, usual class: activators; S. cerevisiae expressing SARS-CoV PLpro, growth rescue; calls by dose curve; further: 0% is about no effect; nearly all actives have a fitted effect of over 55% in size
# AMA1 RON2 block: inhibitors of Plasmodium falciparum AMA1-RON2 interaction; AlphaScreen AMA1-biotinylated RON2 peptide binding; Potency, µM (highest dose often 58.2 µM), without a hit: at the top dose activity change, negative = inhibition, usual class: inhibitors; 360,000 tested, 0.2% active; AID 720542;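 further: 0% = vehicle wells and -100% = peptide control; nearly all actives have a fitted effect of over 45% in size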
#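 AMA1 (3D7) with his tag at 25 nM final met compounds first, then biotinylated RON2 peptide at 25 nM; detection used donor plus acceptor beads, 10 µg/mL apiece, read by AlphaScreen after 30 min at room temperature.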
# Pf growth 48h: P. falciparum growth inhibition at 48 hours (one generation); Potency, µM (doses to about 28.7 µM), inactives show at the highest dose activity change, negative = inhibition, most hits filed as inhibitors; P. falciparum luciferase growth in erythrocytes, 48 h; 310,000 tested, 5.9% active; further: on the % scale 0 is the no-effect control and ±100 the full control effect
#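 Read-out is firefly luciferase luminescence from an integrated reporter in P. falciparum, so falling signal marks reduced parasite growth. Infected erythrocytes were at 2% hematocrit and 0.1% parasitemia (final) in Albumax-supplemented RPMI 1640.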
# Pf growth 96h: P. falciparum growth inhibition at 96 hours; 320,000 tested, 6.9% active; Potency, µM (titrated, usually from 28.7 µM), inactives show at the highest dose activity change, negative = inhibition, hits mostly inhibitors; P. falciparum luciferase reporter growth, 96 h; AID 504834; further: on the % scale 0 is the no-effect control and ±100 the full control effect
#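 Two parasite generations (96 h, 37 C, 5% CO2) of compound exposure in infected erythrocytes (0.05% parasitemia, 2% hematocrit). Luciferase-reporter P. falciparum; decreased luminescence indicates inhibited growth, aimed at apicoplast-acting delayed death.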
# NS1 function inh: blocks influenza NS1 protein function | 270,000 tested, 0.4% active | Potency, µM (series often up to 46.1 µM), inactives show at the highest dose activity, positive = more growth; calls by dose curve; further: actives are rising curves; nearly all actives have a fitted effect of over 50% in size
#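 OD600 was taken as the measure of yeast growth restored by compound in an NS1-expressing S. cerevisiae strain. Cells had been washed out of glucose medium and diluted 1:100 into galactose -URA medium, pH 6.0.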
# Active calls of the source: *; u = inconclusive; x = not tested or not shown; ! = not active in a repeat; [ ] = remark or other dose. Unless noted, the call rests on the fitted dose curve; in most records, active means well fitted curve in the direction sought with a large enough effect; inconclusive means small, poorly fitted or top-dose-only effect, or another doubt; inactive means no such curve, though single readings can be large; an effect the other way counts as inactive or inconclusive. Potency means the concentration at half of the fitted maximal effect.
SMILES,HCV inh,SARS PLpro yeast,AMA1 RON2 block,Pf growth 48h,Pf growth 96h,NS1 function inh
COc1ccccc1-c1nn2c(C3COc4ccccc4O3)nnc2s1 (centres undefined),-19%,7%,6%,14%,3.7µM*,-115%
CCOC(=O)c1c(N)n(CCCOC(=O)c2ccco2)c2nc3ccccc3nc12,11µM*,0%,-4%,-6%,u,-4%
C[N+]1(CCCC[N+]2(C)CCCCCCC2)CCCCCCC1,x,x,x,x,x,-3%
Cc1cccc(N2CCN(C(=O)C3CCC(=O)N(Cc4ccccc4F)C3)CC2)c1C (centres undefined),-13%,-2%,0%,9.3µM*,10µM*,-22%
CC(=O)O[C@@H]1C[C@H]2C(C)(C)C(=O)C=C[C@]2(C)[C@H]2CC[C@@]3(C)[C@H](c4ccoc4)OC(=O)[C@H]4O[C@]43[C@@]21C,u,4%,-20%,1.7µM*,3.3µM*,17%
CCCN1CCN(CC(=O)NCC(=O)Nc2cccc(C)c2C)CC1,39%,-5%,-1%,-29%,-1%,x
N#CC1(NC(=O)CSc2nc3ccccc3s2)CCCCC1,u,-3%,-2%,u,-15%,x
COCCCC1CCN(C(=O)C2CCC(=O)N(Cc3cccc(F)c3)C2)CC1 (centres undefined),18%,4%,19%,u,u,2%
CCCSCCCNC(=O)c1ccc(NC(=O)C2=CSCCO2)cc1,-4%,-2%,0%,4%,u,-25%
COc1ccc(C2/C(=C(/O)c3ccc(Br)cc3)C(=O)C(=O)N2C)cc1OC (centres undefined),16%,10%,-5%,18%,u,-1%
CC(C)OCCCN(CC(O)c1ccccc1)CC(O)c1ccccc1 (centres undefined),24%,-8%,7%,10µM*,u,15%
O=C1C(Nc2cccc(O)c2)=C(N2CCCCC2)C(=O)c2ccccc21,2%,-2%,u,u,0.41µM*,-4%
O=c1oc2ccccc2c(O)c1CN1CCCCC1,12%,-4%,25%,35%,15µM*,-54%
O=C(C[n+]1ccc(/C=N/O)cc1)N(Cc1ccccc1)Cc1ccccc1,2%,0%,-3%,u,9%,x
O=C1C(Nc2ccccc2)=C(N2CCCCC2)C(=O)c2ccccc21,10µM*,3%,0%,0.47µM*,34%,-3%
O=C1c2ccccc2C(=O)N1CCC#Cc1ccc2cc(CCO)oc(=O)c2c1,3%,0%,10%,12%,22%,x
CCn1c(C)nc2cc(C(=O)NNC(=S)NC(=O)c3ccc(OC)cc3)ccc21,u,13%,70%,0%,1%,0%
CCOC(=O)c1cn(CC)c2cc(N3CCCCC3)c(F)cc2c1=O,u,x,9%,x,x,-13%
Cc1ccc(S(=O)(=O)/C(=C\N(C)C)c2cnc(Cl)s2)cc1,15%,1%,4%,0%,u,8%
O=C(Nc1ccc(Oc2cccnc2)cc1)C1CCN(Cc2ccccc2)CC1,-27%,3%,-9%,u,u,-8%
COc1ccccc1C(CNC(=O)c1ccc(-c2ccccc2Cl)o1)N1CCCC1 (centres undefined),u,9%,-28%,15µM*,10µM*,x
COc1ccc(CCN2CC(C(=O)NCc3cccc4[nH]ccc34)CCC2=O)cc1 (centres undefined),1%,2%,-9%,-16%,9.3µM*,3%
O=C(Nc1ccnn1C1CCN(Cc2ccccc2)CC1)C1CCCC1,10%,5%,-1%,u,-8%,-3%
COc1cccc(C2N=C(c3ccccc3C)NO2)c1OC (centres undefined),-11%,-7%,-7%,63%,79%,-8%
CSc1ccccc1NC(=S)NC1CCCC1,-10%,9%,1%,u,u,-12%
SMILES,HCV inh,SARS PLpro yeast,AMA1 RON2 block,Pf growth 48h,Pf growth 96h,NS1 function inh
CCC(COC(=O)NC)NC(=O)Oc1cccc(C)c1 (centres undefined),11%,-1%,0%,-1%,u,9%
CC(C)(C)c1ccc(C(=O)c2c[nH]c(C(=O)NCCCN3CCOCC3)c2)cc1,u,2%,-6%,13µM*,10µM*,2%
O=C(CCC1CCCN(C(=O)c2ccccc2Cl)C1)N1CCN(c2ccccn2)CC1 (centres undefined),u,-3%,6%,u,-8%,-17%
Cc1cc(C)cc(NC(=O)c2ccc(CNc3c(N4CCCC4)c(=O)c3=O)cc2)c1,-26%,3%,-8%,u,0.52µM*,-1%
CN1CCN(c2ccc(NC(=O)C(C)(c3ccccc3)c3ccccc3)cc2)CC1,u,0%,7%,13µM*,u,-2%
CN(C)CCCn1c(SCC(=O)Nc2nc(-c3cccc(Br)c3)cs2)nc2ccccc2c1=O,10µM*,-1%,-1%,u,u,21%
Cc1cccc2c1N(CCCOc1ccc(C(C)(C)C)cc1)C(=O)C2=O,u,-11%,u,x,9.3µM*,u
O=C(NNC(=S)Nc1ccc(C(=O)O)c(O)c1)c1ccncc1,9%,x,39%,x,x,x
CCOc1cc2c(cc1OCC)-n1cccc1C(c1ccccc1OC)NC2 (centres undefined),-26%,-4%,u,10µM*,0%,-4%
CCCCc1cc(=O)oc2cc(OCC(=O)Nc3ccccn3)ccc12,-4%,-6%,-4%,81%,45%,2%
CN(C)C(=O)Oc1ccc(Br)cc1C(=O)Nc1ccc(F)c(Cl)c1,u,-5%,-8%,1.2µM*,u,-40%
COc1ccc(Cl)cc1C(=O)Nc1ccc(NC(=O)C(C)C)cc1,4µM*,-1%,6%,-23%,17%,-9%
CCCCC(=O)N1CCN(c2nc3ccc(Cl)cc3s2)CC1,7.9µM*,-5%,16%,46%,45%,-27%
CC(C)C(C(=O)Nc1ccncc1)c1ccc(Cl)cc1 (centres undefined),u,x,9%,3.3µM*,1.5µM*,-59%
Cc1nnn(C23CC4CC(CC(CC(=O)Nc5ccc(C)c(C)c5)(C4)C2)C3)n1,-1%,-4%,-12%,u,12%,-3%
COc1ccc(NC(=O)CC2CCCC2)cc1S(=O)(=O)N1CCCCC1,-27%,1%,-11%[11.6 µM],-7%,u,2%
CCOC(CCNC(=O)c1cn(CC(C)C)c(=O)c2c1c1ccccc1n2C)OCC,14%,1%,18%,-17%,0.52µM*,1%
